# A selection: hits, their analogues and other compounds. The true share with any hit is near 2.4%.
# D2 ag-1 – activates the human D2 dopamine receptor | P14416 | DiscoveRx PathHunter D2 beta-arrestin, luminescence, 90 min; 100% = 57 uM dopamine signal | activation, % (no concentration beside the values) | actives 0.084% (n = 360,000) | AID 624465; in the data active = activation above about 40%; inconclusive = between about 15% and that limit
# Target sequence (P14416 whole entry, looked up): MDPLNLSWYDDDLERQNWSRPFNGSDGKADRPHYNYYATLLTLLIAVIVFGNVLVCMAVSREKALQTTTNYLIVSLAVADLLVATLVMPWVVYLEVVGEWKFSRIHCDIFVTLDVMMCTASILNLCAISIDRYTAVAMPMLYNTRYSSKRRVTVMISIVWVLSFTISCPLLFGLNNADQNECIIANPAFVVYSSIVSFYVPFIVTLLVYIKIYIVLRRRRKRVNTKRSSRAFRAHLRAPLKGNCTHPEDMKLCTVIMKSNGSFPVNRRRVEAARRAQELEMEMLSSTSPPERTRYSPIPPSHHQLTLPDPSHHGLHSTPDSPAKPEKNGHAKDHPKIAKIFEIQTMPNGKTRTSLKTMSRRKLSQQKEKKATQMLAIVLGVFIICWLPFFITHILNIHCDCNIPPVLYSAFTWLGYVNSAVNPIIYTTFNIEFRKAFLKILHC
#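 DiscoveRx PathHunter D2 beta-arrestin cells (2,100/well) attached overnight, then compound-stimulated 90 min at 37 C in HBSS/10 mM HEPES/0.1% Tween-20 buffer; beta-galactosidase complementation read by luminescence after 1 h at ambient temperature. Dopamine 57 uM final (EC100) as control.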
# D2 antagonist – D2 dopamine receptor (human) antagonism | HEK293 TREx D2 cells, calcium flux, dopamine EC80 | inhibition, % at 10 µM | actives 2% (n = 340,000) | AID 485344; in the data active = inhibition above about 30%; inactive = below that, where a call was filed; note: 0% is about no effect
#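 Tetracycline-induced HEK293 T-REx cells expressing D2 force-coupled to calcium signalling were dye-loaded, exposed to compound for 180 s, then challenged with an EC80 of dopamine; calcium flux was followed kinetically for a further 180 s.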
# D2 ag-2 – agonists of human D2 dopamine receptor. AID 485358. HEK293 T-REx D2 cells, calcium flux agonist mode. activation, % at 2 µM. P14416. actives 0.53% (n = 340,000);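 active = activation over 3 SD above normal in the single-dose calcium agonist read, cut at about 30% in these data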; note: 0% is about no effect
#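 Calcium-flux readout, 1 cycle/sec over 180 s following compound pin transfer, in inducible HEK293 Trex D2 cells (force-coupled); dopamine controls included. Positive calcium responses during this window marked compounds as potential agonists.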
# D2 PAM-1 – positive allosteric modulators of human D2 dopamine receptor | AID 485347 | potentiation, % at 10 µM | actives 0.34% (n = 340,000) | HEK293 T-REx D2, calcium flux, EC20 dopamine potentiation;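 active = potentiation over 3 SD above the plate norm, cut at about 30% in these data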; note: 0% is about no effect
#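 Potentiation of an EC20 dopamine calcium response is measured in a force-coupled, tetracycline-inducible Hek293 Trex D2 line. Compound-only kinetic reads over 180 s flag agonists before dopamine addition.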
# D2 PAM-2 – potentiates the human D2 dopamine receptor allosterically. P14416. DiscoveRx D2 beta-arrestin cells, luminescence, 90 min; 100% = 57 uM dopamine signal. potentiation, % (test concentration not listed). actives 0.23% (n = 360,000). AID 624464; in the data active = potentiation above about 50%; inconclusive = mostly about 30% to 49%
#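 D2 cells co-treated with compound plus 50 nM dopamine (EC20) for 90 min at 37 deg C to detect potentiation. Beta-arrestin recruitment was read as enzyme-fragment luminescence after 1 h at ambient temperature. Full response was set by 57 uM dopamine.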
# D3 ag – confirmation of human D3 dopamine receptor agonists, beta-arrestin. shares compounds with D2 ag-2. Potency, µM (series often up to 76.9 µM), for inactives: top-dose activation, hits mostly activators. DiscoveRx D3 beta-arrestin cells, luminescence, 90 min. actives 4% (n = 2,300);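 note: potency is the fitted concentration of half-maximal effect; 100% = dopamine control response; nearly all actives have a fitted effect of over 70% in size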
# D2 ag-3 – D2 receptor agonism, beta-arrestin counterscreen; shares compounds with D2 ag-2; DiscoveRx PathHunter D2 beta-arrestin, luminescence, 90 min; response scale: percent relative to full dopamine signal; Potency, µM (titrated, usually from 76.9 µM), for the others: top-dose activation, usual class: activators; actives 5.9% (n = 2,300); AID 720507; note: potency is the fitted concentration of half-maximal effect; % of control where 0% means no effect; nearly all actives have a fitted effect of over 70% in size
# * marks the source's active call; other numbers are inactive results; ? = inconclusive; nt = no result given. Unless noted, calls come from the whole dose curve; as a rule, active = well fitted activation curve with a large enough effect; inconclusive = small, poorly fitted or top-dose-only effect; inactive = flat fitted curve, though single readings scatter.
SMILES,D2 ag-1,D2 antagonist,D2 ag-2,D2 PAM-1,D2 PAM-2,D3 ag,D2 ag-3
Cc1ccc(CNC(=O)c2ccc(CSCc3ccccc3Cl)o2)cc1,nt,nt,0.9,-11.9,nt,nt,nt
CCCCN(C)CCCNC(=O)CC1Oc2ccccc2NC1=O (centres undefined),1.3,62.5*,85.2*,-24.7,25.6,?,?
CCOC(=O)N1CCC(NCCNC(=O)c2ccco2)CC1,-16.6,38.2*,75.7*,-23.7,12.4,-1.0%,21.9%
CCCNC(=O)C1(C)CCN(Cc2csc3ccccc23)C1 (centres undefined),-2.5,nt,nt,nt,-9.0,nt,nt
N#Cc1c(/N=C/c2ccc(Br)s2)sc2c1CCC2,9.2,-30.4,0.3,3.0,1.8,nt,nt
CCCN(CCC)CCCNC(=O)CC1Nc2ccccc2NC1=O (centres undefined),1.3,23.9,50.8*,-6.5,2.2,-5.1%,-1.5%
C(=N\Nc1cc(N2CCCCC2)ncn1)/c1ccco1,-4.8,6.1,0.4,-0.5,-2.1,nt,nt
COc1ccc(Nc2ncc3c(n2)CCN(Cc2cccc(F)c2F)C3)c(OC)c1,nt,nt,1.8,7.2,nt,nt,nt
CC(Sc1nc(O)c(-c2ccccc2)c(=O)[nH]1)C(=O)Nc1ccc(Cl)cc1 (centres undefined),2.8,-31.6,-2.3,3.5,-8.7,nt,nt
CC(=O)Nc1ccc(SCCN2CC[C@@H](C)CCC2=O)cc1,-3.8,-1.9,0.3,-5.2,-4.2,-0.2%,-3.9%
CC(C(=O)Nc1ccc(OC(F)(F)F)cc1)N1Cc2ccccc2C1=O (centres undefined),nt,nt,nt,3.1,nt,nt,nt
Fc1ccccc1CN1CCN(c2ncccn2)CC1,98.1*,84.1*,84.5*,-21.0,?,?,7.94µM*
CC(C)c1ccc(S(=O)(=O)c2nnn3c2nc(N2CCOCC2)c2sccc23)cc1,nt,nt,-0.8,2.1,nt,nt,nt
CCOc1ccccc1N1CCN(Cc2cccc(OC)c2O)CC1,12.7,67.7*,44.8*,-4.6,-1.7,-12.3%,29.0%
COc1cccc(OC)c1OCC(O)CN1CCN(c2ccccc2F)CC1 (centres undefined),?,85.7*,78.1*,-21.8,-9.5,?,?
CSc1ccc(NC(=O)NCCCN2CCN(c3ccccc3F)CC2)cc1,?,100.3*,69.4*,-19.5,3.1,?,?
COc1cc(NC(=O)CN2C(=O)C(c3ccc(C)cc3)=NC23CCCCCC3)cc(OC)c1,nt,nt,0.0,-8.2,nt,nt,nt
Cc1ccc(CN2CCN(c3ccccn3)CC2)s1,65.0*,93.6*,-2.0,11.6,67.6*,?,0.159µM*
Cc1nc2ccccc2c2oc(C(=O)NCCCN3CC(C)CC(C)C3)cc12 (centres undefined),-0.4,-9.1,2.2,-5.2,-31.2,nt,nt
Cc1ccc(C(=O)N/C(=C\c2ccco2)C(=O)NCCN2CCOCC2)cc1,-7.3,-16.0,-0.3,1.0,-12.1,nt,nt
S=C(Nc1ccc(Cl)cc1)NC1CCCCC1,0.0,-7.5,5.4,-3.6,-5.5,nt,nt
O=C1NC(=S)SC1=Cc1cccs1,-6.5,nt,nt,nt,-11.3,nt,nt
CCOc1ccc(OCC)c(NS(=O)(=O)c2cc(-c3onc(C)c3C)ccc2OC)c1,nt,nt,-0.2,1.9,nt,nt,nt
CC(CCN1CCN(c2ccccc2)CC1)c1ccccc1 (centres undefined),6.0,72.6*,30.7*,-26.5,-24.5,-3.6%,12.9%
C=CCC(NCc1ccccc1)c1ccc(OC)cc1 (centres undefined),-6.3,-23.2,0.6,-8.4,-5.6,nt,nt
